Results on 30 compounds are retold here after PubChem BioAssay (NCATS).

Results filed as inconclusive are left out. A call without a number means that no potency is given here. Unmarked numbers belong to inactive results. Calls of active or inactive are those of the source. Calls come from the whole dose curve; as a rule, active = well fitted activation curve with a large enough effect; inconclusive = small, poorly fitted or top-dose-only effect; inactive = flat fitted curve, though single readings scatter.

The nature of the assay: Primary redox qHTS assay for identification of artifact compounds. (AID 1845223). Particulars: Amplex Red/HRP redox cycling with DTT, fluorescence; series mostly up to 53.8 µM. The method, boiled down: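 Redox-cycling detection via DTT (250 uM final) oxidation coupled to Amplex Red (25 uM)/HRP (250 mU/mL) in HBSS. 15 min preincubation plus 30 min after DTT, room temperature. Ex/Em 525/598 nm; 4-parameter Hill fit against DMSO and 10 uM DA3003.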
With `COc1cc2ncnc(Nc3ccc(O)cc3)c2cc1OC`, the Potency result is “inactive”. Take `CC(C)(C)NC(=O)[C@@H](c1cccnc1)N(C(=O)c1ccco1)c1ccc(C(C)(C)C)cc1`: the Potency result was “inactive”.

For the compound `C=C1CCC2C(C)(C)C(O)CCC2(C)C1CCC(C)CCOC(C)=O` (stereo not given), the Potency result was “inactive”.

Regarding `OC/C=C/c1ccc(O[C@@H]2O[C@H](CO)[C@@H](O)[C@H](O)[C@H]2O)cc1`, the Potency entry was “inactive”.

With `C=C(C(=O)O)C1CC2=C(C)CCCC2(C)C[C@@H]1O` (stereo not given in full), the Potency result was “inactive”. `CSc1ccc(C(=O)N[C@@H]2CCCC[C@@H]2NC(=O)CNC(=O)c2cc(C(F)(F)F)ccc2NC(=O)NC(C)C)cc1`: the Potency entry was “inactive”. The same measure, in the same setting: as for `C=CC(C)(C)c1[nH]c2cc3c(cc2c1CC1NC(=O)C2=CCCN2C1=O)C=CC(C)(C)O3` (stereo not given), the entry is “inactive”; as for `COc1ccc(-n2[nH]c(=O)c3[nH]c4cc(Cl)ccc4c(=O)c3c2=O)c(C)c1`, “inactive”. Turning to `CN=C(N)NCCCCC/C=C(/C)CC(C)C1OC(=O)C(C)C(O)/C=C/C(C)C(O)CC(O)C(C)C(O)CCC(C)C(O)CC2(O)OC(CC(OC(=O)CC(=O)O)CC(O)CC(O)C(C)C(O)/C(C)=C/CCC1C)CC(O)C2O` (stereo not given), the redox activity (% of DA3003) was -4.57% [at 11.5 µM]. Turning to `COc1ccc([C@@]2(O)c3c(ccc(CC=C(C)C)c3O)NC(=O)[C@@H]2OC)cc1`, the Potency result is “inactive”.

`CC1(C)CCCC2(C)C(CO)C(CO)=CCC12` (stereo not given): the Potency result was “inactive”.

On to `C[C@@H]1O[C@@H](O[C@@H]2[C@@H](O)[C@H](O[C@H]3CC[C@@]4(C)C(CC[C@]5(C)C4CC=C4[C@@H]6CC(C)(C)CC[C@]6(C(=O)O[C@@H]6O[C@H](CO)[C@@H](O)[C@H](O)[C@H]6O)CC[C@]45C)C3(C)C)O[C@H](C(=O)O)[C@H]2O)[C@H](O)[C@H](O)[C@H]1O` (stereo not given in full), for which the redox activity (% of DA3003) was 12.9% [at 11.5 µM]. As to `COc1ccc(C2COc3cc(O)ccc3C2)c(O)c1` (stereo not given), the Potency result is “inactive”. Still for that read-out and setting: as for `C=C1[C@H](OC(C)=O)[C@H]2[C@@H](OC(C)=O)[C@](C)(OC(C)=O)C[C@]2(OC(C)=O)C(=O)[C@H](C)/C=C/C(C)(C)C(=O)[C@H](OC(=O)C(C)C)[C@H]1OC(C)=O`, the entry is “inactive”; as for `Cc1ccccc1C#Cc1ccc(CCC(=O)O)cc1`, “inactive”; as for `COC(=O)Cc1cc2c(c([N+](=O)[O-])c1)N(C(=O)CC[C@H](N)C(=O)O)CC2`, “inactive”. For `COc1cc(Br)c(S(=O)(=O)Nc2ccc(C(F)(F)F)c(O[C@@H]3CCN(C)C3)c2)cc1OC`, the Potency result was “inactive”. Still for that read-out and setting: as for `N#CC(c1ccnc(OCc2ccc(CN3CCOCC3)cc2)n1)c1nc2ccccc2s1` (stereo not given), the entry is “inactive”; as for `Cc1ccc(S(=O)(=O)Nc2ccccc2N2CCCCC2)s1`, “inactive”; as for `CC(C)/C=C1\NC(=O)C(C(C)C)n2c1nc1c(c2=O)C=CC=CO1` (stereo not given), “inactive”. For the compound `C=C1C(OC(C)=O)CCC2(C)CC3(OC)OC(=O)C(C)=C3CC12` (stereo not given), the Potency result was “inactive”. Same read-out and setting: next, `O=C1C=CC(O)(/C=C/C(=O)OC[C@H]2O[C@@H](Oc3ccc(O)cc3)[C@H](O)[C@@H](O)[C@@H]2O)C=C1`: “inactive”. For the compound `O=S(=O)(Nc1ccccn1)c1ccc(N=Cc2c(O)[nH]c3ccc4ncsc4c23)cc1`, the redox activity (% of DA3003) was -4.81% [at 11.5 µM]. For `C=C1CCC2C(C)(C)CCC[C@]2(C)[C@H]1C/C=C(\CO)C(=O)C(=O)O` (stereo not given in full), the Potency entry is “inactive”. Same read-out and setting: as for `CC1=CC(=O)CC2C1(O)CCC(C)C21CC(c2ccoc2)OC1=O` (stereo not given), the entry is “inactive”; as for `COC(=O)CC1CC(c2ccc(O)cc2)=NO1` (stereo not given), “inactive”.

With `COC(=O)C1=CO[C@@H](O[C@@H]2O[C@H](CO)[C@@H](O)[C@H](O)[C@H]2O)[C@@H]2C(COC(C)=O)=C[C@H](O)[C@H]12`, the Potency result is “inactive”. With `O=C1NC(=O)C(c2cn(-c3ccccc3)nc2-c2ccc(F)cc2)N1` (stereo not given), the Potency result is “inactive”. The same measure, in the same setting: next, `COC(=O)c1ccnc(-c2cc(C(=O)NCCc3ccccc3)ccn2)c1`: “inactive”; `COc1ccc([C@@]2(O)c3c(ccc4c3OC(C)(CCC=C(C)C)C=C4)NC(=O)[C@@H]2OC)cc1` (stereo not given in full): “inactive”.
